From PubChem BioAssay (NCATS)
Inconclusive results are not listed. A number with no mark means an inactive call. Active and inactive are the calls of the source. Calls follow the shape of the dose curve; as a rule, active = well fitted inhibition curve with a large enough effect; inconclusive = small, poorly fitted or top-dose-only effect; inactive = no such curve, though single readings can be large or run the other way. Where a SMILES comes first, the peptide text is derived from it. Bridges are numbered along the chain shown (N, C = ends). [ ]: non-standard residue; d: D form. NMeY = CN[CH](Cc1ccc(O)cc1)C(=O)O

The molecules below were run on Zika virus NS2B-NS3 protease (linked construct) (assay: Primary screen NINDS Rhodamine qHTS for Zika virus inhibitors (AID 1347160; also: nearly all actives have a fitted effect of over 55% in size)). Conditions: purified NS2B-NS3 protease, Rhodamine110 substrate fluorescence; series mostly up to 57.1 µM; activity change, negative = inhibition: at the top concentration.
Method in brief: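 Single-chain NS2B-NS3 protease, 25 nM, pH 8.0; compounds preincubated 15 min. Activity: Rhodamine110 release from 1.5 microM substrate over 15 min, room temperature, data fitted to 4-parameter Hill.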
% is scaled to controls: 0 for no effect and ±100 for the full control effect.

SMILES | activity change, negative = inhibition | outcome
C=CC(C)(C)c1[nH]c2cc3c(cc2c1CC1NC(=O)C2CCCN2C1=O)C=CC(C)(C)O3 (stereo not given) | 18.8% [at 33.1 µM] | –
CC(=O)O[C@H]1CC(C)(C)CC2[C@@]13[C@H](O)C[C@]1(C)[C@@]2(CCC2[C@@]4(C)CC[C@H](O[C@@H]5OC[C@H](O[C@@H]6O[C@H](CO)[C@@H](O)[C@H](O)[C@H]6O[C@@H]6OC[C@@H](O)[C@H](O)[C@H]6O)[C@H](O)[C@H]5O[C@@H]5O[C@H](CO)[C@@H](O)[C@H](O)[C@H]5O)C(C)(C)C4CC[C@]21C)O[C@@H]3O (stereo not given in full) | 11% [at 15.1 µM] | –
O=C(NCc1cccc(O)c1)Nc1nc(-c2ccncc2)cs1 | – | inactive
COC1CC(O[C@H]2CC[C@@]3(C)C(CCC4C3[C@H](OC(C)=O)[C@@H](OC(=O)/C=C/c3ccccc3)[C@]3(C)C(C(C)=O)CC[C@]43O)C2)OC(C)C1OC1CC(OC)C(OC2CC(OC)C(OC3OC(C)C(OC4OC(CO)C(O)C(O)C4O)C(OC)C3O)C(C)O2)C(C)O1 (stereo not given in full) | 20.6% [at 10.7 µM] | –
CCOc1cc(C)c(Cl)cc1S(=O)(=O)n1cnc2ccccc21 | 29% [at 33.1 µM] | –
CC(=O)c1cc2c(cc1O)OC(C)(C)C=C2 | 29.9% | –
CC1OC(OC2C(C)OC(OC3C(O)C(CO)OC(O[C@H]4CC[C@@]5(C)C(CC[C@]6(C)C5CC=C5C7[C@@H](C)[C@H](C)CC[C@]7(C(=O)O)CC[C@]56C(=O)O)C4(C)C)C3O)C(O)C2O)C(O)C(O)C1O (stereo not given in full) | 43.2% [at 15.1 µM] | –
N#Cc1c(Oc2ccc(F)c(NC(=O)Cc3cccc(C(F)(F)F)c3)c2)ccc2nc(NC(=O)C3CC3)sc12 | – | inactive
C=CC(=O)Nc1cc(Nc2nccc(-c3c[nH]c4ccccc34)n2)c(OC)cc1N(C)CCN(C)C | 122% | –
CCC(C)C1NC(=O)C2CCCN2C(=O)C(NC(C)=O)C(C)OC(=O)C(Cc2ccc(OC)cc2)N(C)C(=O)C2CCCN2C(=O)C(C(C)C)NC1=O (stereo not given) (Ac-TPIVP[NMeY](Me); ester 1-C; configuration not given here) | – | inactive [at 15.1 µM]
COC1C(CO)OC(n2cnc3c(=O)[nH]cnc32)C1O (stereo not given) | – | inactive
CCCN1CCC(c2cccc(S(C)(=O)=O)c2)CC1 | – | inactive
COc1ncc2cc(C(=O)Nc3cc(C(=O)NCc4cccc(Cl)c4)ccc3Cl)c(=O)[nH]c2n1 | -5.97% | –
CCC(O)(C(=O)OCc1ccccc1NC(=O)CCC(=O)O)C(C)O (stereo not given) | – | inactive [at 33.1 µM]
C=CC1(C)C=C2CCC3C(C)(C)C(O[C@@H]4O[C@@H](CO)[C@H](O)[C@H]4O)CCC3(C)C2CC1O[C@@H]1O[C@H](C)[C@H](O)[C@H](O)[C@H]1O (stereo not given in full) | -8.54% [at 33.1 µM] | –
CCC1C(=O)N(C)c2cnc(Nc3ccc(C(=O)NC4CCC(N5CCN(CC6CC6)CC5)CC4)cc3OC)nc2N1C(C)C (stereo not given) | -9.56% | –
C=C(C(=O)OC)C1C(O)CC2(C)C(O)CCC(=O)C2C1O (stereo not given) | – | inactive
C[C@]12C[C@@H](O)[C@@H]3C[C@@]1(O[C@@H]1O[C@H](CO)[C@@H](O)[C@H](O)[C@H]1O)[C@]3(COC(=O)c1ccccc1)C(=O)O2 | -20.2% [at 33.1 µM] | –
C=C[C@H]1CN2CC[C@H]1C[C@@H]2C(O)c1ccnc2ccc(OC)cc12 (stereo not given in full) | 42.3% [at 33.1 µM] | –
NC[C@@](O)(c1ccc(Cl)cc1)c1ccc(-c2cn[nH]c2)cc1 | 12.4% | –

SMILES | activity change, negative = inhibition | outcome
O=[N+]([O-])c1cccc2[nH]c(CNc3nc(N4CCOCC4)nc4c3ncn4-c3ccsc3)nc12 | 3.68% | –
OC[C@H]1O[C@@H](O[C@H]2[C@H](OCc3ccccc3)O[C@H](CO[C@@H]3OC[C@@H](O)[C@H](O)[C@H]3O)[C@@H](O)[C@@H]2O)[C@H](O)[C@@H](O)[C@@H]1O | -5.67% [at 33.1 µM] | –
CCOc1cc2ncc(C#N)c(Nc3ccc(F)c(Cl)c3)c2cc1NC(=O)/C=C/CN(C)C | 147% | –
O=C(/C=C/c1ccc(O)cc1)OC1[C@H](O)CC(O)(C(=O)O)C[C@H]1O (stereo not given in full) | -2.21% [at 33.1 µM] | –
FC(F)(F)c1ccc(Nc2nc(-c3c(C(F)(F)F)nc4ccccn34)cs2)cc1 | 40.2% | –
OC[C@H]1O[C@@H](OCCc2ccccc2)[C@H](O[C@@H]2OC[C@](O)(CO)[C@H]2O)[C@@H](O)[C@@H]1O | 4.43% [at 33.1 µM] | –
Cn1c2ccc(F)cc2c2c(C(=O)N3CCCC3)cn(-c3ccccc3)c(=O)c21 | 7.84% | –
Cc1nc2ccc(Oc3ccc(F)cc3)cc2c(=O)n1C[C@H]1CCCN(C(C)C)C1 | 50.1% | –
CC(=O)c1cc(C(=O)N[C@@H](C)Cn2ccc(-c3ccc(C#N)c(Cl)c3)n2)[nH]n1 | – | inactive
CC(Nc1ncnc2nc[nH]c12)c1cc2cccc(Cl)c2c(=O)n1-c1ccccc1 (stereo not given) | 25.7% | –
COC(=O)CCc1cc2ccoc2c(OC)c1O[C@@H]1O[C@H](CO)[C@@H](O)[C@H](O)[C@H]1O | 5.39% [at 33.1 µM] | –
NC(=O)c1cccc2cn(-c3ccc(C4CCCNC4)cc3)nc12 (stereo not given) | – | inactive
NC(=O)Nc1cc(-c2cccc(F)c2)sc1C(=O)NC1CCCNC1 (stereo not given) | 68.1% | –
COc1c(/C=C/C(C)(C)O)ccc2c1C(=O)OCc1cc(C)cc(O)c1O2 | -25.4% [at 33.1 µM] | –
COC(C(=O)N1Cc2[nH]nc(NC(=O)c3ccc(N4CCN(C)CC4)cc3)c2C1)c1ccccc1 (stereo not given) | -10.9% | –
COc1cc(OC)cc(C(=O)Nc2ccc(Cl)c(-c3nc4ccc(N(C)C)cc4[nH]3)c2)c1 | 29.6% | –
CC(C)C[C@H](CC(=O)NO)C(=O)N[C@@H](Cc1ccc2ccccc2c1)C(=O)N[C@@H](C)C(=O)NCCN | 7.17% | –
CC(NC(=O)CCc1nc2ccccc2c(=O)[nH]1)c1ccccc1 (stereo not given) | – | inactive
CC[C@]12C=CCN3CC[C@@]4(c5cc([C@@]6(C(=O)OC)C[C@H]7C[C@@H](C(C)(F)F)CN(Cc8c6[nH]c6ccccc86)C7)c(OC)cc5N(C)[C@H]4[C@@](O)(C(=O)OC)[C@@H]1OC(C)=O)[C@@H]32 | 65.5% [at 15.1 µM] | –
C=C[C@H]1[C@H](O[C@@H]2O[C@H](CO)[C@@H](O)[C@H](O)[C@H]2O)OC=C(C(=O)OC)[C@H]1CC(=O)O | – | inactive [at 33.1 µM]
